# Screening data: PubChem BioAssay, National Center for Advancing Translational Sciences (NCATS)
# Many of the other results were omitted from the sample, so hits are more common in it than they were.
# SARS PLpro yeast = inhibitors of SARS-CoV papain-like protease in yeast | actives 0.19% (n = 330,000) | Potency, µM (series often up to 32.9 µM), inactives show at the highest dose activity, positive = growth rescue, hits mostly activators | S. cerevisiae expressing SARS-CoV PLpro, growth rescue; also: potency is read from the fitted curve at half-maximal effect; 0% is about no effect; nearly all actives have a fitted effect of over 55% in size
# NS1 function inh = influenza NS1 inhibition | Potency, µM (series often up to 46.1 µM), without a hit: at the highest dose activity, positive = more growth | actives 0.4% (n = 270,000) | AID 2326; also: potency is read from the fitted curve at half-maximal effect; actives are rising curves; nearly all actives have a fitted effect of over 50% in size
#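 A cell-based growth assay was used: compounds that relieve NS1-induced slow growth of budding yeast raise OD600. Assay medium was yeast nitrogen base with ammonium sulphate and -URA supplement, pH 6.0, with 2% galactose.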
# LmPK inh = blocks Leishmania mexicana pyruvate kinase activity; purified LmPK, Kinase-Glo ATP luminescence, 1 h; Potency, µM (top dose mostly 57.5 µM), inactives show top-dose activity change, negative = inhibition, actives largely listed as inhibitors; actives 0.37% (n = 290,000); AID 1721; active = well fitted curve in the direction sought with a large enough effect; inconclusive = small, poorly fitted or top-dose-only effect, or another doubt; inactive = no such curve, though single readings can be large; an effect the other way counts as inactive or inconclusive; also: potency is read from the fitted curve at half-maximal effect; % is scaled to controls: 0 for no effect and ±100 for the full control effect
# Target sequence (Q27686 whole entry, looked up): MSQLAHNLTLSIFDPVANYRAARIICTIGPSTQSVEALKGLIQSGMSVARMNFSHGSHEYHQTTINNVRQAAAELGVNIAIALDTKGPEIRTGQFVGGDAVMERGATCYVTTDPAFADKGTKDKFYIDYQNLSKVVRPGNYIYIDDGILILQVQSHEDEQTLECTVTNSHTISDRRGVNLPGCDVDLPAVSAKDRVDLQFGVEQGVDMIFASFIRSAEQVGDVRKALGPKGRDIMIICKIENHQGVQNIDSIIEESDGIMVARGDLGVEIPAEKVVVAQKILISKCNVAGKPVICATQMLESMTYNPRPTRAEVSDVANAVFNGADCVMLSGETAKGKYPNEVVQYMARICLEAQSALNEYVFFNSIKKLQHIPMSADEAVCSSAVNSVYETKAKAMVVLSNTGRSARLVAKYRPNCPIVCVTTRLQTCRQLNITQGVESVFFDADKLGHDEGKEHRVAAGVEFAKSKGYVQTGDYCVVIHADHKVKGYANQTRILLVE
#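 In 50 mM imidazole pH 7.2 with 7 mM MgCl2, LmPK (0.1 nM) turned over PEP (0.5 mM) and ADP (0.1 mM) for 1 h at room temperature. Luciferase read-out of ATP.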
# Shiga inhibitor = inhibitors of Shiga toxin in Vero cells | Vero cells, Shiga toxin protein synthesis inhibition reporter | inhibition, % at 38.7 µM | actives 9.2% (n = 290,000) | AID 2315; in the data active = inhibition mostly above about 28%, no sharp cut-off; inactive = mostly below about 43%; also: 0% is about no effect
# TbPYK inhibitor = T. brucei pyruvate kinase inhibition; Q57TT1; TbPYK enzyme, Kinase-Glo Plus ATP luminescence, 45 min; Potency, µM (series often up to 76.8 µM), for the others: at the highest dose activity, negative = inhibition, most hits filed as inhibitors; actives 0.12% (n = 410,000); active = well fitted curve in the direction sought with a large enough effect; inconclusive = small, poorly fitted or top-dose-only effect, or another doubt; inactive = no such curve, though single readings can be large; an effect the other way counts as inactive or inconclusive; also: potency is read from the fitted curve at half-maximal effect; % is scaled to controls: 0 for no effect and ±100 for the full control effect; nearly all actives have a fitted effect of over 50% in size
#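 Luminescence from Kinase-Glo Plus, added after a 45-minute room-temperature reaction, served as the end-point read-out. The enzyme and substrate were preincubated with compound before ADP (130 uM final) initiated turnover. Concentration-effect curves came from normalized qHTS data.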
# CHX counter = affects cycloheximide protein synthesis inhibition readout, counter-screen. cell reporter, cycloheximide protein synthesis inhibition counterscreen. max response, %. actives 12% (n = 300,000). AID 2314; in the data active = max response mostly above about 13%, no sharp cut-off; inactive = mostly below about 14%; also: read at 38.3 µM for the half of the compounds with a filed dose; 0% is about no effect
# The depositor's hits bear a star; i = inactive; ? = inconclusive; / = no result shown; ! = a repeat was not active; [ ] = another dose, or the depositor's remark. Unless noted, calls follow the shape of the full dose curve.
SMILES,SARS PLpro yeast,NS1 function inh,LmPK inh,Shiga inhibitor,TbPYK inhibitor,CHX counter
N#C/C(=C/c1ccc(N2CCOCC2)o1)C(=O)Nc1ccccc1,-1%,-7%,0%,76*,-1%,36*
Cc1nn(-c2ccccc2)c(C)c1/C=N/NC(=O)CSc1nnc(-c2ccccc2)n1-c1ccc(Cl)cc1,-1%,?,-5%,-16,3%,3
Cc1ccc(NC(=O)c2ccc(CSc3nnc(C)s3)cc2)c(C)c1,-11%,6%,2%,97*,2%,43*
O=c1[nH]c(-c2ccccc2)nnc1-c1ccccc1,0%,-2%,-21%,25,0%,18*
CCN1CCN(c2ccc(NC(=O)CCc3c(C)nc4c(-c5ccc(F)cc5)c(C)nn4c3C)cc2)CC1,3%,/,-1%,-29,4%,-2
Cc1cc(C(=O)CSc2nc3ccccc3[nH]2)c(C)n1C,-2%,-2%,0%,54*,-22%,46*
CC(=O)Cc1nsc(NC(=O)c2cccs2)n1,-5%,-69%,-14%,16,1%,31*
S=c1[nH]nc(-c2cccc3ccccc23)n1-c1cccnc1,1%,11%,13µM*,-3,?,1
O=C(COC(=O)C(Cc1ccccc1)NC(=O)c1ccccc1)c1ccccc1 (centres undefined),16%,13%,1%,37*,3%,24*
CCOc1ccc(N2CC(NC(=O)c3cc4ccccc4o3)CC2=O)cc1 (centres undefined),/,/,/,/,2%,/
Cc1ccc(NS(=O)(=O)c2cccc(C(=O)NCC(c3ccco3)N3CCCCC3)c2)cc1 (centres undefined),3%,5%,-2%,-3,5%,-2
Fc1ccc(-c2nnn(Cc3nc4ccccc4s3)n2)cc1,-15%,-99%,1%,36,-5%,12*
O=C(c1ccc2c(c1)N(Cc1ccc(F)cc1)C(=O)c1ccccc1S2(=O)=O)N1CCCCCC1,/,/,/,/,8%,/
O=C(N/N=C\c1cccc(F)c1)c1ccc(-c2ccccc2)cc1,-2%,-2%,-2%,26,-1%,21*
CS(=O)(=O)N1CCC(Oc2ccccc2C(=O)NC2CCCCCC2)CC1,-2%,1%,3%,13,3%,17*
O=C(CCN1CCCCC1)c1ccc2c(c1)OCCO2,-47%,-81%,5%,2,2%,14
Cc1ccc(NC(=S)NC(=O)C2CCCC2)cc1C,-2%,5%,0%,91*,-3%,50*
Cc1cc(C)c2sc(NC(=O)C3=COCCO3)nc2c1,-18%,-35%,-12%,120*,6%,60*
Cc1ccc(NC(=O)c2ccc3c(c2)OCCO3)nc1,/,/,/,/,-14%,/
N#Cc1ccccc1N/C=C/C(=O)c1ccc(Cl)cc1,/,/,/,/,-6%,/
Cc1scc(-c2n[nH]c(=S)n2C(C)c2ccccc2)c1C (centres undefined),?,-32%,13µM*,-16,2.2µM*,-3
COc1ccc(C(=O)N(Cc2ccccc2)c2cccc(C)c2)cc1,3%,-5%,-8%,24*,-11%,21
COc1ccc(-c2cc(C(F)(F)F)n3nc(C(=O)Nc4ccccc4SC)cc3n2)cc1OC,/,/,/,/,5%,/
CCCC(=O)NC(C)c1nc2ccccc2[nH]1 (centres undefined),10%,14%,1%,6,3%,-2
Cc1ccc(CNC(=O)CN2C(=O)CCc3cc(S(=O)(=O)N4CCCCC4)ccc32)cc1,/,/,/,/,-14%,/
SMILES,SARS PLpro yeast,NS1 function inh,LmPK inh,Shiga inhibitor,TbPYK inhibitor,CHX counter
CC(=O)c1ccc(Nc2nc3ccc(C)cc3n3cnnc23)cc1,0%,4%,5%,28,10%,17*
Nc1c(C(=O)Nc2ccccc2F)sc2nc(-c3cccnc3)ccc12,-4%,-6%,0%,27,-18%,3
C=C(C)CNC(=O)c1ccc(OC2CCN(S(=O)(=O)N(C)C)CC2)cc1,-2%,-4%,-2%,11,14%,20*
Cc1ccc2c(c1)-c1c(c(C(=O)N3CCN(c4cc(C)ccc4C)CC3)nn1C)CS2,/,/,/,/,-14%,/
CCCOC(=O)Nc1ccc(N2CCCCC2)cc1,/,-17%,-2%,56*,-26%,34*
O=C(Oc1ccc([N+](=O)[O-])cc1)c1cccnc1,?,-2%,3%,7,-11%,-6
O=C(COc1ncnc2cc(Cl)ccc12)c1ccccc1,1%,-40%,-2%,98*,0%,45*
COC(=O)c1ccccc1NC(=O)Cn1c(=O)n(-c2cccc(OC)c2)c(=O)c2c(C)c(C(=O)N(C)C)sc21,/,/,/,/,-11%,/
Cc1ccc(C(=O)NNC(=S)NC(=O)c2ccc(Cl)cc2Cl)cc1,28%,-33%,0%,-1,-4%,6
Cc1c(Cl)cccc1NC(CC(=O)c1ccccc1)C(=O)O (centres undefined),-17%,-6%,-2%,150*,?,70*
COc1cc(OC)c(C(=O)O/N=C(\N)c2ccc(C)cc2)cc1OC,-8%,-2%,0%,11,-4%,15*
CC(C)N(Cc1ccccc1)C(=O)COC(=O)CCC(=O)c1ccc(F)cc1,-7%,/,/,/,6%,/
Fc1cccc(Cc2noc(CN3CCCCC3c3ccccn3)n2)c1 (centres undefined),1%,4%,1%,82,-7%,35*
COc1ccc(-c2cc3ccc(OC(C)C(=O)O)cc3oc2=O)cc1 (centres undefined),/,20%,-1%,30,-2%,13*
N#C/C(=C\c1ccc(OCCN2CCOCC2)cc1)C(=O)Nc1ccccc1,19%,-8%,-2%,17,-4%,20*
O=C(c1ccco1)N1CCN(C(=O)c2cnn(-c3ccc(F)cc3)c2-n2cccc2)CC1,/,/,/,/,-7%,/
C=CCn1c(SCC(=O)NCC)nnc1-c1cc2c(s1)CCC(CC)C2 (centres undefined),9%,-51%,3%,94*,3%,42*
O=C(NCCCn1cccn1)c1cc(COc2ccc(F)cc2Cl)on1,-2%,3%,-2%,22*,-7%,19*
CC(C)[C@@H]1COC(c2cccc(C3=N[C@H](C(C)C)CO3)n2)=N1,3%,9%,-2%,-7,-5%,-4
CN1CCC(=O)N(CCSc2ccc(Br)cc2)CC1,-1%,4%,-2%,50*!,4%,21*!
NS(=O)(=O)c1ccc(CCNC(=O)C(c2ccccc2)c2ccccc2)cc1,1%,-16%,5%,-9,-2%,-1
COc1ccc([C@]23Cc4cc(OC)c(OC)cc4C(O2)c2c(cc(C)oc2=O)O3)cc1,1%[6.58 µM],14%,1%[11.5 µM],i,/,1
CC(Sc1nc2ccccc2[nH]1)C(=O)O (centres undefined),3%,3%,5%,-15,-1%,-3
CCOc1cc(C(=O)NCc2ccccc2)ccc1OCC(=O)N1CCOCC1,0%,/,0%,21,2%,2
Cc1ccc(C(=O)OCC(=O)NC2CCCC(C)C2C)cc1S(=O)(=O)N1CCCCC1 (centres undefined),-3%,/,/,/,2%,/
Clc1ccc(-c2cn3nc4c(nc3n2)CCCC4)cc1,-7%,-8%,14µM*,88*,-9%,37*
O=C(c1cnc(Cl)c(Cl)c1)N1CCN(S(=O)(=O)c2cccs2)CC1,/,/,/,/,-5%,/
